From PubChem BioAssay
GPR151 ag: human GPR151 activation; PathHunter beta-arrestin GPR151 cells, luminescence; activation, % at 11.2 µM; 650,000 compounds, 1% hits; Q8TDV0; AID 1508602; in the data active = activation above about 4.9%
Target sequence (Q8TDV0 whole entry, looked up): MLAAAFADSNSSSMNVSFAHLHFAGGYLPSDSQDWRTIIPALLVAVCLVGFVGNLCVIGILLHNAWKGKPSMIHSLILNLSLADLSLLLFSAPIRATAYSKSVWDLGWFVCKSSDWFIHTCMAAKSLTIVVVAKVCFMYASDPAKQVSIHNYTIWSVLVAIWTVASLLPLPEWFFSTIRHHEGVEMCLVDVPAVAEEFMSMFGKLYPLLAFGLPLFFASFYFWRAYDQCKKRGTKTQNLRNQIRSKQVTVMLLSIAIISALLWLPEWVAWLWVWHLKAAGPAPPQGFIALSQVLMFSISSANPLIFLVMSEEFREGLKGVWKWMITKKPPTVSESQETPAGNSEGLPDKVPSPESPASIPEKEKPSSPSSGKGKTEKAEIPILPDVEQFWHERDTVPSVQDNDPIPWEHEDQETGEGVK
MITF inh: blocks human microphthalmia-associated transcription factor; AlphaScreen MITF homodimerization, bead proximity signal; inhibition, % at 2.6 µM; O75030; 650,000 compounds, 0.91% hits; in the data active = inhibition above about 50%
TEAD-YAP block: TEAD-YAP interaction inhibition. HEK-TIYL cells, TEAD-Gal4/YAP UAS-luciferase luminescence. inhibition, % at 9.12 µM. 640,000 compounds, 1.4% hits. AID 1259422; in the data active = inhibition above about 32%
FBW7 act: activators of human E3 ligase FBW7 | Q969H0 | AlphaScreen FBW7–phospho-cyclin E peptide binding, activator screen | normalized activity (activation), % at 26.1 µM | 650,000 compounds, 0.13% hits | AID 1259310; in the data active = normalized activity above about 1.9%;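 note: purified mutant Fbw7 with reduced substrate affinity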
GPR151 confirm: confirmation of human GPR151 activators; shares compounds with GPR151 ag; GPR151 PathHunter beta-arrestin cells, luminescence, 90 min; % of EA-reagent control over plate median; activation, % at 11.2 µM; 6,700 tested, under 10 active; AID 1508609;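 active = mean percent activation across replicates above the confirmation screen cutoff of 4.91%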
GPR119 ag: GPR119 activation, counter-screen for GPR151 activators; shares compounds with GPR151 ag; GPR119 PathHunter beta-arrestin cells, luminescence, 90 min; 0 = compound-well median, 100 = enzyme-acceptor control; activation, % at 11.2 µM; 6,700 compounds, 0.3% hits; AID 1508611;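 active = mean percent activation in the counterscreen above 29.09%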;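 note: counterscreen on off-target GPR119 to flag nonselective hits from the GPR151 activator screen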
Large screens that a line does not name were inactive (follow-up assays come after a bar, where shown). Only some compounds are listed: those with a hit (about 3.5% of all), similar ones and a draw of the others.

CN(Cc1nc(-c2ccccc2)no1)S(=O)(=O)c1ccc(Cl)cc1	GPR151 ag 5.5 | GPR151 confirm inactive | GPR119 ag inactive
COc1cc(Nc2ccc(N3CCC(C(=O)NC4CCN(Cc5ccccc5)CC4)CC3)nn2)cc(OC)c1OC	none
Cc1cccc(NC(=O)c2ccc(NCCc3ccccc3)c([N+](=O)[O-])c2)c1	GPR151 ag 6.6 | GPR151 confirm inactive | GPR119 ag inactive
Cc1c(NC(=O)CN2C(=O)C3C4C=CC(C4)C3C2=O)ccc(Br)c1Cl (configuration not stated)	none
CC(C)CC(NCCC(O)c1ccccc1)C(=O)O (configuration not stated)	GPR151 ag 8.3 | GPR151 confirm inactive | GPR119 ag inactive
CCOc1ccc2nc(C(=O)N3CCCCC3)sc2c1	GPR151 ag 11 | GPR151 confirm inactive | GPR119 ag inactive
Cc1ccc(C(c2nnnn2CCc2ccccc2)N2CCOCC2)cc1 (configuration not stated)	GPR151 ag 6.8 | GPR151 confirm inactive | GPR119 ag inactive
CCCCOc1ccc(C(=O)Nc2sc3c(c2C(=O)OCC)CCC3)cc1	none
Cc1cn(C2OC(CC(=O)Oc3ccccc3)C3OC(C)(C)OC32)c(=O)[nH]c1=O (configuration not stated)	none
COc1ccc(C(C)(C)C)cc1NC(=O)COn1nnc2ccc(C(F)(F)F)cc21	GPR151 ag 5.1 | GPR151 confirm inactive | GPR119 ag inactive
COc1cc(C(=O)NC2CCCC2)cc(OC)c1OC	none
O=C(Nc1ccc(Br)cc1)c1ncn[nH]1	none
O=C(CSc1c[nH]c2ccccc12)N1CCCCC1	none
CN(C)CCNc1nc2c(c(=O)[nH]c(=O)n2C)n1Cc1ccc([N+](=O)[O-])cc1	GPR151 ag 5.1 | GPR151 confirm inactive | GPR119 ag inactive
O=C(NCc1ccc(Cl)cc1)C(=O)NCC(c1ccco1)S(=O)(=O)c1ccccc1 (configuration not stated)	none
COc1ccc(OC)c(C2C(C(N)=O)=C(C)Nc3nc(CCCO)nn32)c1 (configuration not stated)	GPR151 ag 7.7 | GPR151 confirm inactive | GPR119 ag inactive
COc1cc(OC)c(NC(=O)Nc2nnc(N3CCCC3)s2)cc1Cl	none
COc1cc(Nc2nc(NCc3cccnc3)nc3c2ncn3CCN2CCCC2=O)cc(OC)c1OC	GPR151 ag 5.0 | GPR151 confirm inactive | GPR119 ag inactive
O=C(CC1Sc2ccccc2NC1=O)NCc1ccc2c(c1)OCO2 (configuration not stated)	GPR151 ag 7.3 | GPR151 confirm inactive | GPR119 ag inactive
Cc1cc(C)n(CCNC2CCN(c3ccc(C(=O)N4CCOCC4)cc3)CC2)n1	none
COc1cc([N+](=O)[O-])ccc1-c1ccc(C(=O)Nc2ccc(Br)cn2)o1	GPR151 ag 7.1 | GPR151 confirm inactive | GPR119 ag inactive
CC(=O)Nc1ccc(S(=O)(=O)NCCNC(=O)c2ccccc2F)cc1	GPR151 ag 6.3 | GPR151 confirm inactive | GPR119 ag inactive
Cc1nc(N)sc1-c1csc(Nc2ccccc2[N+](=O)[O-])n1	none
Cc1nc2sc3c(c2c(=O)n1Cc1ccc(C(C)(C)C)cc1)CCCC3	none
O=C(NCCc1ccc(Cl)cc1)C(=O)NCc1ccccc1	GPR151 ag 7.4 | GPR151 confirm inactive | GPR119 ag inactive
CC(=O)N(C1=C(N2CCCC2)C(=O)c2ccccc2C1=O)c1ccc(Cl)c(Cl)c1	none
CC(C)(C)c1ccc(OCC(O)CNC2CCCC2)cc1 (configuration not stated)	GPR151 ag 12.4 | GPR151 confirm inactive | GPR119 ag inactive
O=C(c1ncoc1-c1cccs1)N1CCN(c2ccccc2F)CC1	GPR151 ag 5.1 | GPR151 confirm inactive | GPR119 ag inactive
Cc1ccc(N2C(=O)CC(Nc3ccc(F)cc3)C2=O)c(Br)c1 (configuration not stated)	GPR151 ag 15 | GPR151 confirm inactive | GPR119 ag inactive
Cc1ccc2c(c1)-c1c(cnn1CC(=O)NCCN(C)C)CO2	GPR151 ag 10.6 | GPR151 confirm inactive | GPR119 ag inactive
c1ccc(CNc2ccnc(-c3ccccc3)n2)cc1	none
CCNc1nc(NCc2nc3ccccc3[nH]2)c2ncn(-c3ccccc3)c2n1	none
